Potency data for 40 compounds are collected here from PubChem BioAssay (Tox21).

Each structure is given as a SMILES string. Records with an inconclusive call do not appear. Entries that show only a call come without a potency. The source holds several records for some structures; these can differ, active in one and inactive in another. Active and inactive are the calls of the source. Calls come from the whole dose curve; as a rule, active = well fitted cell-killing curve with a large enough effect in the repeat runs; inconclusive = weak or mixed curves; inactive = no such curve, though single readings can be large or run the other way.
Potency is the fitted concentration of half-maximal effect.

This test is described as follows: qHTS assay for identifying genotoxic compounds that show differential cytotoxicity against isogenic chicken DT40 cell lines with known DNA damage response pathways - Rad54/Ku70 mutant cell line (AID 743015). Note: nearly all actives have a fitted effect of over 60% in size. The note with it: DT40 Rad54/Ku70 mutant viability, CellTiter-Glo, 40 h; series mostly up to 66.8 µM. An excerpt: National Center for Advancing Translational Sciences [NCATS]
NIH Chemical Genomics Center [NCGC]
U.S. Environmental Protection Agency [EPA]
National Institutes of Environmental Health Sciences [NIEHS]
National Toxicology Program [NTP]
U.S. Food and Drug Administration [FDA]
DNA repair pathways play a critical role in cellular homeostasis by repairing DNA damage induced by endogenous processes and xenobiotics. Isogenic chicken DT40 cell lines deficient in different DNA repair pathways can be used to identify genotoxic compounds and aid in characterizing the nature of the DNA damage induced. Two DNA repair-deficient cell lines with disrupted genes, Rad54/Ku70 or Rev3, were used to screen the Tox21 10K compound library. Possible genotoxicity was based on the presence of a significant increase in cytotoxicity in one or more of the DNA repair-deficient cell lines compared to that observed in the parental DNA repair-proficient cell line. CellTiter Glo viability assay (Promega, Madison, WI) was used to measure cell viability in these cells after compound treatment. This assay includes the data from the Rad54/Ku70 mutant cell line.
Tox21 Assay Protocol Summary:
300 DT40 mutant cells in 5 uL/well were dispensed into white, solid-bottom 1536-well plates using a Multidrop Combi (ThermoFisher Scientific, Waltham, MA) dispenser. After the assay plates were incubated at 37 C/5% CO2 for approximately 0.5 hour, 23 nL of compounds dissolved in DMSO, positive controls or DMSO only was transferred into the assay plate by a pintool work station (Kalypsys, San Diego, CA). The assay plates were incubated at 37 C/5% CO2 for 40 hours. After 5 uL per well of CellTiter-Glo reagent was added into each well of the assay plates, the plates were incubated for 30 min at room temperature and the luminescence intensity of the plates was measured using a ViewLux (PerkinElmer, Shelton, CT) plate reader.
In the case of `CCCCNc1ccccc1`, the Potency result is “inactive”.

Turning to `CN1[C@@H]2CC[C@H]1CC(NC(=O)n1c(=O)[nH]c3ccccc31)C2` (stereo not given in full), the Potency result was “inactive”.

Consider `COc1cc(CCC(C)=O)ccc1O`, for which the Potency entry is “inactive”.

Regarding `CC(C)(O)C(=O)c1ccc(OCCO)cc1`, the Potency result was “inactive”.

In the case of `O=C1C(CCS(=O)c2ccccc2)C(=O)N(c2ccccc2)N1c1ccccc1` (stereo not given), the Potency entry was “inactive”.

Turning to `CCCC(C)CO` (stereo not given), the Potency result is “inactive”.

For `CSc1ccc(C=O)cc1`, the Potency entry is “inactive”.

For `CC(C)CCOC(=O)CC(C)C`, the Potency result is “inactive”.

Take `O=C(O)/C=C/c1ccc(Cn2ccnc2)cc1`: the Potency result is “inactive”.

For the compound `CC(C)=CCC/C(C)=C/C(=O)O`, the Potency result is “inactive”.

In the case of `C=C(C)C(=O)NCCCN(C)C`, the Potency result is “inactive”.

In the case of `CC(C)=CC(=O)O`, the Potency result was “inactive”.

Consider `N#CCc1ccccc1[N+](=O)[O-]`, for which the Potency entry was “inactive”.

On to `CCCCN(CCO)CCO`, for which the Potency result is “inactive”.

Consider `NS(=O)(=O)c1cc2c(cc1C(F)(F)F)NC(Cc1ccccc1)NS2(=O)=O` (stereo not given), for which the Potency entry is “inactive”.

For the compound `CCCCCOC(=O)Nc1nc(=O)n([C@@H]2O[C@H](C)[C@@H](O)[C@H]2O)cc1F`, the Potency result was “inactive”.

With `O=C(O)c1cccc(C(=O)O)n1`, the Potency entry was “inactive”.

For `CN(C)CCOC(c1ccc(Cl)cc1)c1ccccn1` (stereo not given), the Potency result is “inactive”.

Regarding `O=S(=O)(c1cccc2cnccc12)N1CCCNCC1`, the Potency result was “inactive”.

In the case of `CCN1CCCC1CNC(=O)c1cc(S(N)(=O)=O)ccc1OC` (stereo not given), the Potency result was “inactive”.

On to `c1cc(CN2CCCCC2)cc(OCCCNc2nc3ccccc3s2)c1`, for which the Potency was 23.7 µM (active).

As for `C=CCn1c(=O)n([C@@H]2O[C@H](CO)[C@@H](O)[C@H]2O)c2nc(N)[nH]c(=O)c21`, the Potency entry is “inactive”.

Consider `CC(=O)OC(C)(C)C`, for which the Potency entry was “inactive”.

With `Cc1ccccc1C(=O)O`, the Potency entry is “inactive”.

With `CCCC(C)C(=O)O` (stereo not given), the Potency result was “inactive”.

Consider `COc1cccc(Br)c1`, for which the Potency entry is “inactive”.

For the compound `CCC(=O)Nc1cccc(N)c1`, the Potency result is “inactive”.

As to `O=C1OC(=O)c2cc([N+](=O)[O-])ccc21`, the Potency entry was “inactive”.

In the case of `CCC(C)(C)C1CCC(OC)CC1` (stereo not given), the Potency result is “inactive”.

Regarding `NS(=O)(=O)c1cc2c(cc1Cl)NC(CSCc1ccccc1)=NS2(=O)=O`, the Potency entry was “inactive”.

As to `O=C(O)c1ccccc1S`, the Potency entry is “inactive”.

`CC(=O)O[C@H](CC(=O)[O-])C[N+](C)(C)C`: the Potency entry was “inactive”.

As to `CCOC(=O)[C@H](CCc1ccccc1)N[C@@H](C)C(=O)N1CCC[C@H]1C(=O)O`, the Potency entry is “inactive”.

`[O-][N+](=Nc1ccccc1)c1ccccc1`: the Potency is 26.6 µM (active) and inactive.

On to `COCCOC(=O)CC#N`, for which the Potency result is “inactive”.

For `CCCCc1ccc2cccc(S(=O)(=O)O)c2c1`, the Potency result was “inactive”.

For the compound `NC(=O)c1c(Cl)cccc1Cl`, the Potency result is “inactive”.

Take `CCCCc1ccc(N)cc1`: the Potency entry was “inactive”.

With `C1C2OC2C2C1C1CC2C2OC12` (stereo not given), the Potency entry was “inactive”.

Turning to `CCCCCCOC(=O)CC(CC(=O)OCCCCCC)(OC(=O)CCC)C(=O)OCCCCCC`, the Potency entry is “inactive”.
